# A selection: hits, their analogues and other compounds. The true share with any hit is near 3.7%.
# tim10-1 inh = growth inhibitors of tim10-1 mutant yeast, primary screen, luminescence, uHTS; S. cerevisiae tim10-1 ts strain growth, BacTiter-Glo, 24 h; inhibition, % at 20 µM; 2.2% of 330,000 active;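 active means inhibition of at least 40%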;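 further: mutant grown at 25 °C; 0% = DMSO wells with yeast and 100% = wells holding no yeast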
# PfHsp90 yeast 2 = growth inhibition of PfHsp90-expressing yeast, primary screen, antimalarial PfHsp90 inhibitor project, S. cerevisiae, BacTiter-Glo luminescence, single point, set 2; AID 504621, 2011; BacTiter-Glo ATP, 48 h; yeast lacking PDR1 and PDR3 efflux regulators; inhibition, % at 9.4 µM; 0.32% of 310,000 active;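 active means every replicate shows inhibition above about 80%, whatever the replicate mean, limit read from the data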;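 further: 0% = DMSO neutral controls and 100% = 20 µM radicicol positive controls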
# V-ATPase pH = regulators of yeast V-ATPase proton pumping, primary screen, pHLuorin cytosolic pH fluorescence. S. cerevisiae. response, % at 10 µM. 0.37% of 350,000 active; in the data active means response mostly above about 7.3%, no sharp cut-off; inactive means mostly below about 5.4%; further: actives read high
# TIM10 inh = growth inhibitors of isogenic TIM10 control yeast, primary screen, counter-screen for tim10-1 yeast inhibitor project, luminescence, uHTS; inhibition, % at 10 µM; 1.4% of 330,000 active; S. cerevisiae TIM10 strain growth, BacTiter-Glo luminescence, 24 h; AID 463195, 2010;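 active means inhibition of 40% or more at the single tested concentration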;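 further: wild-type TIM10 isogenic control strain grown at permissive 25 °C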
# tim23-1 inh = growth inhibitors of tim23-1 mutant yeast, primary screen, luminescence, uHTS; S. cerevisiae tim23-1 growth, BacTiter-Glo luminescence, 24 h; inhibition, % at 20 µM; 1.3% of 330,000 active;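 active means growth inhibition of the mutant yeast at or above 50%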;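 further: temperature-sensitive mutant grown at 25 °C; plate controls were DMSO-treated mutant yeast for no effect and medium wells lacking yeast for full effect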
# tim10-1 conf = growth inhibitors of tim10-1 mutant yeast, confirmation, single concentration, luminescence, S. cerevisiae; 56% of 7,400 active; shares compounds with tim10-1 inh; S. cerevisiae tim10-1 ts strain growth, BacTiter-Glo, 24 h; inhibition, % at 20 µM;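 active means inhibition of yeast growth at or above a set limit in either of two repeat tests at 20 µM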;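 further: tim10-1 mutant grown at permissive 25 °C to find synthetic lethal compounds; 0% = DMSO yeast wells and 100% = medium wells without yeast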
# The depositor's hits bear a star; . = no result shown.
SMILES,tim10-1 inh,PfHsp90 yeast 2,V-ATPase pH,TIM10 inh,tim23-1 inh,tim10-1 conf
Cc1cc(C)n(-c2nc(C)nc3sc4c(c23)CCC(C)C4)n1 (stereo unspecified),42*,11,2,27,47,29
COc1ccc(-c2[nH]ncc2N=Nc2ccccc2)cc1,58*,-64,1,-10,42,37*
O=C(CSc1nc2ccccc2c(=O)n1-c1ccc(F)cc1)Nc1ccc2c(c1)CCC2,41*,-4,1,21,19,18
Cc1ccccc1-c1n[nH]c(=S)n1Cc1ccccc1,40*,2,-2,26,5,16
CC(=O)Nc1cccc(Nc2nc(-c3ccccc3)nc3ccccc23)c1,25,6,0,21,19,.
Cc1ccc2c(C)c(C(=O)N3CCC(C(N)=O)(N4CCCCC4)CC3)oc2c1C,.,.,0,.,.,.
N#C/C(=C\c1ccc(-c2nc3ccccc3s2)o1)C(N)=O,40*,-12,-3,17,28,29
N#Cc1ccccc1NC(=O)C1SC(=Nc2ccccc2)C(C(=O)Nc2ccc(Cl)cc2)=C1N (stereo unspecified),43*,.,5,30,26,29
O=C(C1CCC1)N1CCc2cc(S(=O)(=O)N3CCCCC3)ccc21,29,3,0,9,19,.
Cc1cc2oc(=O)cc(Cn3ccnc3)c2cc1Cl,-2,9,0,-11,-5,.
CC(c1ccc(Cl)cc1)n1c(-c2ccc3ccccc3n2)n[nH]c1=S (stereo unspecified),37,-6,2,30,48,.
O=C(Nc1ccon1)c1csc2c1CCCC2,28,.,-5,25,28,.
COc1ccc(-c2csc(N3CCN(C(=O)c4ccccc4)CC3)n2)cc1,42*,.,6,27,33,33*
CC(=O)Oc1ccccc1/C=C/c1nc2ccccc2c(=O)o1,34,-16,2,26,30,.
Cc1nc(-c2ccccn2)sc1C(=O)Nc1ccc(Cl)c(Cl)c1,47*,5,-9,35,-3,29*
O=C(NC(=S)NCc1ccc2c(c1)OCO2)c1ccccc1,45*,-65,0,35,50,25
O=C(CN1CCOCC1)N/N=C/c1ccco1,2,-52,-1,5,3,.
Cc1ccc(/C=C/C(=O)N2CC(C)CC(C)C2)o1 (stereo unspecified),43*,.,-3,19,31,31
O=C(NCc1cccnc1)/C(=C/c1ccc(-c2cccc(Cl)c2)o1)S(=O)(=O)c1ccccc1,44*,14,-1,32,48,36*
COCCCNC(=S)N1CCN(c2nc(-c3ccc(F)cc3)cs2)CC1,44*,27,-2,19,48,33*
CCCCC1C2=C(CC(C)(C)CC2=O)OC2=C1C(=O)CC(C)(C)C2,44*,23,1,19,48,38*
Cc1ccc(-n2ncc3c(NCc4ccc5c(c4)OCO5)ncnc32)c(C)c1,41*,8,3,-11,9,2
CC/C(=N\NC(=S)Nc1cc(C)ccc1C)c1ccc(OC(F)F)cc1,58*,-15,-3,31,49,36*
O=C(COC(=O)CNC(=O)c1ccccc1)NCCCc1ccccc1,1,7,-2,-9,-1,.
Cc1ccc(SCCNC(=S)Nc2ccc(C)cc2C)cc1,44*,-25,-3,24,32,17
O=C(CSc1cccc2cccnc12)N1CCCC1,42*,-25,0,-3,46,34*
CC(C)Nc1nc(Cl)nc(NCCOc2ccccc2)n1,40*,15,0,8,-12,23
CC(=O)CSc1nc2c(c(=O)[nH]c(=O)n2C)n1CCCc1ccccc1,-2,-21,0,-4,0,.

# Bioassay records (PubChem BioAssay)
